# Source: PubChem (National Center for Advancing Translational Sciences (NCATS))
# Hits are enriched below; roughly 3% of the tested compounds scored in any of these assays.
# Tau ThT inhib – qHTS for Inhibitors of Tau Fibril Formation, Thioflavin T Binding; recombinant tau K18 P301L, heparin-induced fibrillization, ThT fluorescence; actives 2.1% (n = 270,000); Microtubule-associated protein tau (Homo sapiens), P10636; Potency, µM (highest dose often 57.4 µM), inactives show top-dose activity, negative = inhibition, actives largely listed as inhibitors; further: nearly all actives have a fitted effect of over 55% in size
# Target sequence (P10636 561-689 P618L limits assumed): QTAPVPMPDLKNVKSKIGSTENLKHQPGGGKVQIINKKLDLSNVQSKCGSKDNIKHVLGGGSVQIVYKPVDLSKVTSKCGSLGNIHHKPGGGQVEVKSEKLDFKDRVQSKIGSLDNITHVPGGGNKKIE
#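 K18 P301L tau (15 uM + 0.24 uM Alexa 594-tagged), heparin 20 uM, NaOAc pH 7, 6 h 37 C; ThT 30 uM, 1 h RT, ex 450/em 510 nm.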
# TexasRed fluor – Total Fluorescence Counterscreen for Inhibitors of the Interaction of Thyroid Hormone Receptor and Steroid Receptor Coregulator 2. Potency, µM (doses to about 106 µM), without a hit: top-dose fluorescence change, negative = quenching. actives 0.29% (n = 280,000). TRb/SRC2 Texas Red total fluorescence interference; active means well fitted curve in either direction with a large enough effect; inconclusive means small, poorly fitted or top-dose-only effect
#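 Human TRβ ligand-binding domain (0.6 uM) and Texas Red SRC2 peptide (20 nM) in Tris buffer with 1 uM T3 and 5% DMSO were incubated with pinned compound for 5 hr at ambient temperature. Total fluorescence was computed as S + 2P (555/632 nm).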
# TRb SRC2 PPI – qHTS for Inhibitors of the Interaction of Thyroid Hormone Receptor and Steroid Receptor Coregulator 2; TRbeta-SRC2 peptide binding, fluorescence polarization; receptor liganded with 1 µM T3; AID 1469, 2008; Potency, µM (titrated, usually from 106 µM), inactives show at the highest dose activity change, negative = inhibition, hits mostly inhibitors; actives 0.065% (n = 280,000); Thyroid hormone receptor beta (Homo sapiens), P10828;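 further: plate controls were bound peptide for no effect and peptide without receptor for full effect; nearly all actives have a fitted effect of over 50% in size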
# Target sequence (P10828 whole entry, looked up): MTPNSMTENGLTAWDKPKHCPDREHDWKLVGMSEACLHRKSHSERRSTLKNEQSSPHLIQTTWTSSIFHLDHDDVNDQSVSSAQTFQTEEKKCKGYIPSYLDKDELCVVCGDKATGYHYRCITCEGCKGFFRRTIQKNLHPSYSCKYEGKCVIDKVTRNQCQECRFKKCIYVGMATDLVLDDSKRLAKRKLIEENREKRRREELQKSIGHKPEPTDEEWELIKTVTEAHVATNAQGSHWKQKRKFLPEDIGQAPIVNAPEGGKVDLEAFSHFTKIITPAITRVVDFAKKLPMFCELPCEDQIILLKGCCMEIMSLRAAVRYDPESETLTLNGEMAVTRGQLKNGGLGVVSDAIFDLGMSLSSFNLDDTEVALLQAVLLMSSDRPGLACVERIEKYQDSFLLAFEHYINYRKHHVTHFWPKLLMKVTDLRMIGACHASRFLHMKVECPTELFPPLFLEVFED
#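 Polarization signal, normalized between peptide-alone and full complex controls, measured compound effects on T3-liganded human TRb LBD (0.6 uM) binding 20 nM Texas Red SRC2 peptide after 5 hr.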
# Tau fibril FP – qHTS for Inhibitors of Tau Fibril Formation, Fluorescence Polarization | Microtubule-associated protein tau (Homo sapiens), P10636 | K18 P301L tau heparin fibrillization, Alexa594 FP, 6 h | Potency, µM (series often up to 57.7 µM), for the others: top-dose activity, negative = inhibition, actives largely listed as inhibitors | actives 0.39% (n = 280,000) | AID 1468, 2008; further: nearly all actives have a fitted effect of over 55% in size
#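 Recombinant K18 P301L […], labeled with Alexa 594 at 0.24 uM over 15 uM unlabeled; heparin inducer 20 uM final; 37 C, 6 hr; FP endpoint.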
# Tau fluor cs – Counterscreen qHTS for Inhibitors of Tau Fibril Formation, Fluorescence Polarization | tau K18 P301L Alexa594 fluorescence, heparin fibrillization | Potency, µM (series often up to 57.7 µM), without a hit: at the highest dose activity change, negative = decrease | actives 0.93% (n = 280,000) | AID 1463, 2008; further: nearly all actives have a fitted effect of over 55% in size
#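 Human tau K18 P301L (15 uM unlabeled, 0.24 uM Alexa 594-labeled) in 100 mM sodium acetate pH 7 with 20 uM heparin, 6 hr at 37 C. ThT 30 uM added, 1 hr ambient; Alexa 594 FP and total fluorescence read at 555/632 nm.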
# An asterisk follows results filed as active; ? = inconclusive; / = no result given; ! = not confirmed by another sample; [ ] = remark or other dose. Unless noted, the call rests on the fitted dose curve; in most records, active means well fitted curve in the direction sought with a large enough effect; inconclusive means small, poorly fitted or top-dose-only effect, or another doubt; inactive means no such curve, though single readings can be large; an effect the other way counts as inactive or inconclusive. Unless noted, on the % scale 0 is the no-effect control and ±100 the full control effect; potency means the concentration at half of the fitted maximal effect.
SMILES,Tau ThT inhib,TexasRed fluor,TRb SRC2 PPI,Tau fibril FP,Tau fluor cs
O=c1c(O)c(-c2cc(O)c(O)c(O)c2)oc2cc(O)ccc12,/,-27%,4%,/,/
CCOc1cc(/C=C(\C#N)c2[nH]nc(N)c2C#N)ccc1O,14µM*,-14%,7%,-3%,?
O=C(O)c1ccccc1N/N=C/c1c(Sc2nnnn2-c2ccccc2)nc2ccccn2c1=O,7.9µM*,-3%,1%,-8%,?
CNc1nc(N/N=C/c2cc3c(cc2[N+](=O)[O-])OCO3)nc(Nc2ccccc2)n1,7.1µM*,2%,0%,7%,-30%
COc1cccc(N/N=C/c2cccc(Br)c2O)c1,18µM*,-2%,-1%,0%,18µM*[quencher]
COC(=O)c1ccccc1NC(=O)CSc1nc(C)c(Cl)c(C)c1C#N,-12%,-1%,6%,?,-20%
CCCCOc1[nH]c2nc(-c3ccco3)n(Cc3ccco3)c(=N)c2c1C#N,22µM*,-5%,-14%,-11%,?
CC1=C(C(=O)Nc2ccccc2)C(c2ccccc2[N+](=O)[O-])NC(=O)N1 (stereo unspecified),25µM*,-4%,-5%,?,?
O=C(O)c1ccccc1N/N=C/C1=C(N2CCOCC2)C(=C\c2ccccc2)/CC1,10µM*,-5%,-3%,-8%,?
C#C[C@]1(O)CC[C@H]2[C@H]3CCc4cc(O)ccc4[C@@H]3CC[C@@]21C,/,-1%,-1%,/,/
COc1ccccc1NC(=O)C1CCN(c2ncnc3c2nc2n3CCCCC2)CC1,-17%,0%,-2%,-2%,-7%
COC(=O)C1=CN(c2cccc(C)c2)C=C(C(=O)OC)C1c1cc(OC)c(O)c([N+](=O)[O-])c1,16µM*,-3%,0%,13%,?
O=C(Nc1ccc(Cl)cc1)OCCN1CCN(Cc2ccccc2)CCC1=O,-2%[81.4 µM],-10%,5%,-7%[81.3 µM],-16%[81.3 µM]
CCOC(=O)c1cc(CC)sc1NC(=O)COc1ccccc1C,0%,1.6µM*[quencher],?,5%,2%
Cc1nn2c(NC(C)C)c3c(nc2c1-c1ccccc1)CCC3,28µM*,0%,3%,?,?
CN(C)CCOCCN(C)C,/,-6%[201 µM],-1%[201 µM],/,/
COc1ccc(NC(=O)/C(C#N)=C\c2ccc(OCc3ccc(C(=O)O)cc3)c(OC)c2)cc1,4µM*,2%,7%,-16%,-21%
O=C(NCCCN1CCN(c2ccc(F)cc2)CC1)Nc1ccccc1Cl,-7%,-1%,-4%,1%,-5%
O=C1CCCC(O)=C1N=Nc1c(Cl)cc(Cl)cc1Cl,?,45µM*[fluorescent],28µM*,-13%,-6%
COc1ccc(-c2oc(NC(C)=O)c(C#N)c2-c2ccc(OC)cc2)cc1,?,-2%,1%,?,16µM*[quencher]
CCC(=O)N1CCc2cc(S(=O)(=O)CCC(=O)N3CCN(c4cc(C)ccc4C)CC3)ccc21,-6%,0%,-1%,-2%,2%
CCc1ccc(NC(=O)c2ccc(F)c(S(=O)(=O)NCCc3ccc(OC)c(OC)c3)c2)cc1,6%,0%,2%,-13%,?
CCCCC/C=C\C/C=C\CCCCCCCC(=O)NCCCC(=O)O,-5%,-2%,7%,0%,-8%
CCCN1CCN(CCNC(=O)Nc2cc(OC)cc(OC)c2)CC1,0%,-2%,-2%,4%,-4%
Cn1cc(/C=C2/SC(=O)N(c3ccccc3)C2=O)c2ccccc21,6%,0%,-2%,5%,-17%
SMILES,Tau ThT inhib,TexasRed fluor,TRb SRC2 PPI,Tau fibril FP,Tau fluor cs
CN(C)Cc1cc(O)c(CN(C)C)cc1O,7.1µM*,?,-26%,?,?
COC(=O)c1ccccc1N/C=C1\CCc2c(c(C)nn2-c2ccccn2)C1=O,14µM*,-23%,?,?,?
Oc1ccc(/C=N/Nc2nc(N3CCCCCC3)nc(N3CCCCCC3)n2)c(O)c1,?,-1%,5%,-14%,10µM*[quencher]
CCOC(=O)c1cc(-c2ccccc2)nn1Cc1ccccc1,-16%,0%,1%,-16%,-15%
CCn1nc(-c2ccccc2)c(-c2ccccc2)c(C(=O)Nc2ccccc2C#N)c1=O,2%,-1%,2%,4%,-2%
CCCCNC(=O)c1cccc(-n2c(C)nc3cccnc32)c1,7%,2%,0%,-1%,2%
O=C(NCC(c1cccnc1)N1CCN(c2ccccc2F)CC1)OCc1ccccc1 (stereo unspecified),?,-3%,-11%,12%,-9%
N#Cc1c(C(F)(F)F)cc(-c2cccs2)nc1SCC(=O)Nc1cccc(C(F)(F)F)c1,-11%,-4%,-2%,?,-22%
CCOc1ccc(-c2csc(NNC3=NCCCCC3)n2)cc1,16µM*,1%,-8%,?,-24%
CN1CCc2nc(SCC(=O)Nc3cccc(F)c3)c(C#N)c(-c3cccs3)c2C1,14µM*,-4%,-3%,-13%,16µM*[quencher]
CNC(=S)N=Nc1c(O)[nH]c2ccccc12,?,-6%,1%,-15%,-18%
CN1c2cccc3cccc(c23)N(C)C1c1cccs1,?,-2%,-5%,2%,?
Cc1c(Cl)cccc1NC(=O)C1CCN(c2ncnc3c2nc2n3CCCCC2)CC1,?,20µM*[quencher],-8%,-4%,-11%
COC(=O)C(Cc1ccccc1)NS(=O)(=O)c1cc(Br)ccc1Br (stereo unspecified),/,0%,-6%,/,/
Cc1ccncc1C(=O)O,/,0%,-5%,/,/
COc1ccc(O[C@H]2C=C[C@@H](c3ccccc3)O[C@H]2COC(=O)N2CCCCC2)cc1,-12%[11.5 µM],-53%[11.2 µM],-14%[11.2 µM],4%[11.6 µM],-6%[11.6 µM]
CC1=CC(=Nc2c(C)n(C)n(-c3ccccc3)c2=O)C=CC1=O,3.2µM*,28%,?,10µM*,?
CCOC(=O)c1c(S(=O)(=O)NCC(=O)Nc2ccc(C(C)=O)cc2)c(C)n(C)c1C,-3%,-15%,-3%,0%,-6%
COC(=O)c1cccc(N2C(=O)C(Cl)=C(N3CCOCC3)C2=O)c1,14µM*,-10%,1%,28µM*,?
N#Cc1c(N)sc(=S)c2c1CCCC2,14µM*,0%,4%,-3%,?
O=C(Nc1cccc(S(=O)(=O)N2CCCCC2)c1)c1ccc2ncsc2c1,/,-1%,-7%,?,20µM*[quencher]
CC1=C(C(N)=O)C(c2ccc(C(C)C)cc2)n2nc(SCc3ccccc3)nc2N1 (stereo unspecified),13%,-1%,-7%,-8%,-6%
COc1ccccc1N(O)C1CC(=O)N(c2ccc(Br)cc2)C1=O (stereo unspecified),14µM*,-8%,-11%,?,?
O=C(O)c1cc(-c2ccc(N3CCOCC3)cc2)nn1-c1ccccc1Cl,?,-1%,4%,0%,-15%
